Pf Dd2 growth = qHTS Primary assay for Inhibitors of Plasmodium falciparum Dd2 growth in vitro | P. falciparum Dd2 growth, SYBR Green, 72 h | Potency, µM (highest dose often 28.9 µM), for the others: at the highest dose activity, negative = inhibition, hits mostly inhibitors | 120,000 compounds, 4.3% hits | AID 1347417, 2020; active = well fitted inhibition curve with a large enough effect;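 note: plate controls were DMSO vehicle for no effect and reference drug for full effect; nearly all actives have a fitted effect of over 65% in size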
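Readout: SYBR Green fluorescence, 485 nm excitation, 535 nm emission, after ~16 h lysis at 37C. Before that, Dd2-infected red cells (2.5% hematocrit) grew 72 h with compound, 29 uM top final concentration.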
Starred values were filed as active, the others as inactive; [ ] = remark or other dose. Shown is part of a subset that was picked to be rich in hits. Potency is the fitted concentration of half-maximal effect.

Screening CCOc1ccccc1NC(=O)N1c2ccccc2CC1c1noc(C(C)C)n1 (stereo not drawn) returned Pf Dd2 growth inactive.
For Cc1cn2nc(C(=O)NCCc3cccs3)cc2c(N2CCCC2)n1 the results were Pf Dd2 growth 7.08µM*.
COc1cccc(C2Cn3nnc(-c4nc(-c5ccc(C(F)(F)F)cc5)no4)c3CO2)c1 (stereo not drawn) was read as Pf Dd2 growth -12.8%.
O=C(c1ccccc1F)N1CCCC2(C1)NC(=O)N(Cc1ccccc1)C2=O (stereo not drawn) was read as Pf Dd2 growth inactive.
Screening COc1ccc(CNC(=O)Cn2c(=O)oc3cc(S(=O)(=O)N4CCC(C)CC4)ccc32)cc1 returned Pf Dd2 growth -29.1%.
`CCc1nc2ccc(C(=O)N3CCN(c4ccc(Cl)cc4)CC3)cc2nc1CC` gave Pf Dd2 growth 21.4%.
Screening CN1C[C@@H](NC(=O)c2ccc(-c3ccccc3)cc2)C[C@H]1c1nc(-c2ccncc2)no1 returned Pf Dd2 growth 11.2µM*.
Screening COc1ccc(-c2cn3c(n2)sc2cc(C(=O)Nc4cc(OC)cc(OC)c4)ccc23)cc1 returned Pf Dd2 growth inactive.
CCC1=C(C(=O)OC)C(c2ccccc2Cl)N2C(CC(=O)N(C)Cc3ccccc3)=CSC2=N1 (stereo not drawn) was read as Pf Dd2 growth -9.0%.
Screening Cc1cnc(CC2CCCN(C(=O)c3ccnn3C)C2)n1C(C)C (stereo not drawn) returned Pf Dd2 growth -0.9%.
For OC[C@@H]1O[C@H](CNC2CCOCC2)[C@H](N2CCCCC2)[C@@H]1O the results were Pf Dd2 growth -12.3%[44.1 µM].
Screening Cc1c(Cl)c(C(=O)N2CCCC(C)(Cc3ccc4c(c3)OCO4)C2)nn1C (stereo not drawn) returned Pf Dd2 growth -5.0%.
Screening Cc1cc(F)ccc1NC(=O)CN1C(=O)NC2(CCS(=O)(=O)CC2)C1=O returned Pf Dd2 growth 10.9%.
`CCN(CC)c1cc(CCC(=O)NCCCN2CCN(C)CC2)ccn1` gave Pf Dd2 growth 12.5%.
For O=C(CCn1ccn2nc3c(c2c1=O)CCCC3)NCCc1cccs1 the results were Pf Dd2 growth inactive.
For COc1ccc(-c2nc(CN3C(=O)CN=C(c4ccccc4Cl)c4cc(Cl)ccc43)c(C)o2)cc1OC the results were Pf Dd2 growth 12.6µM*.
Screening NC(=O)C1CCN(c2cc(-c3noc([C@@H]4CCCN4Cc4ccccc4F)n3)ccn2)CC1 returned Pf Dd2 growth inactive.
Screening CCC(=O)N1CCc2cc(Br)cc(S(=O)(=O)N3CCC(C(=O)N(CC)CC)CC3)c21 returned Pf Dd2 growth 10µM*.
Screening COc1ccc(CCNC(=O)Cn2ccn3nc4c(c3c2=O)CCCCC4)cc1OC returned Pf Dd2 growth 49.0%.
O=C(N[C@H](c1ccccn1)C1CC(O)C1)c1cnc2ccccn2c1=O (stereo partly drawn) was read as Pf Dd2 growth -9.7%.
For CCN1CCSc2ccc(C(=O)NCc3ccc(OC)cc3)cc21 the results were Pf Dd2 growth -21.2%.
`COc1ccc(-c2nc(S(=O)(=O)c3ccccc3)c(N3CCC(C)CC3)o2)cc1` gave Pf Dd2 growth 31.1%.
`O=C(NC1CC1)C1CN(c2ccccc2)C(=O)N1` (stereo not drawn) gave Pf Dd2 growth -2.3%[44.1 µM].
Screening Cc1cnc(C(=O)N2CCc3onc(-c4ccc(F)c(F)c4)c3C2)cn1 returned Pf Dd2 growth -12.2%.
`COc1ccccc1C1NC(=O)N(CC(=O)N2CCCC2)C2=C1C(=O)OC2` (stereo not drawn) gave Pf Dd2 growth 16.2%.
CCN(CC)c1ccc(C(=O)N2CCC(n3cc(-c4nc(C)no4)nn3)CC2)cc1 was read as Pf Dd2 growth -15.3%.
`Cc1noc(C)c1-c1cnc(Nc2ccc(Cl)cn2)c2c1CCO2` gave Pf Dd2 growth -15.9%[44.1 µM].
For O=C1CN(C(=O)Nc2ccccc2Cl)C(c2ccccc2)c2c(sc3c2CCCC3)N1 (stereo not drawn) the results were Pf Dd2 growth 10µM*.
CN1CC(=O)N(c2ccccc2)Cc2c(NCCOc3ccccc3)ncnc21 was read as Pf Dd2 growth inactive.
`COc1ccc(NC(=O)Cn2cccc2-c2nc(-c3ccc4c(c3)OCO4)no2)cc1OC` gave Pf Dd2 growth -23.7%.
Screening O=C1NC2(CCN(C(=O)c3ccc(F)cc3)C2)OCc2ccccc21 (stereo not drawn) returned Pf Dd2 growth inactive.
O=C(c1cccc(F)c1)N1CCC(c2nc(C3CCOCC3)no2)CC1 was read as Pf Dd2 growth -1.6%.
For COc1cccc(N2CC(NC(=O)C3CCCC3)CC2=O)c1 (stereo not drawn) the results were Pf Dd2 growth 44.1%.
For Cc1ccc(C)c(CN2C(=O)c3ccccc3S(=O)(=O)c3ccc(C(=O)N4CCN(C)CC4)cc32)c1 the results were Pf Dd2 growth 5.01µM*.
`CCN1C(=O)CCN(S(=O)(=O)CC)CC12CCOCC2` gave Pf Dd2 growth 7.1%.
O=C(C1CCC1)N1CC(Oc2ccccc2-c2nc(-c3cnccn3)no2)C1 was read as Pf Dd2 growth 10µM*.
For Cc1cc(CN(C)c2cc(C3CC(N)C3)nc(N)n2)no1 (stereo not drawn) the results were Pf Dd2 growth -5.4%.
`CCOC(=O)c1c(S(=O)(=O)N2CCCC(C(=O)Nc3ncccc3C)C2)c(C)n(C)c1C` (stereo not drawn) gave Pf Dd2 growth inactive.
For CN(CCc1ccccn1)[C@H]1[C@@H]2OC[C@@H](O2)[C@@H](NCc2ccc(F)cc2)[C@@H]1O the results were Pf Dd2 growth inactive.
O=C(NCc1ccncc1)c1ccc2c(c1)OCCN(c1ccccc1)C2 was read as Pf Dd2 growth -16.6%[44.1 µM].
Screening CSc1ncc(CN2CCCN(S(=O)(=O)N3CCCC3)CC2)cn1 returned Pf Dd2 growth -11.1%.
For Cn1cccc1C(=O)N[C@H]1C[C@@H](C(=O)O)N(C(=O)CCCC(=O)N2C[C@@H](NC(=O)c3cccs3)C[C@H]2C(=O)O)C1 the results were Pf Dd2 growth -12.3%.
For O=C(N[C@@H]1CN(Cc2ccc(F)cc2F)C[C@H]1CO)c1ccccc1 the results were Pf Dd2 growth 10µM*.
`COCCn1c(COc2ccc(S(C)(=O)=O)cc2)nnc1C1CC(N)C1` (stereo not drawn) gave Pf Dd2 growth -17.1%.
C[C@@]1(O)CCN(C(=O)c2ccc(-c3ccco3)cc2)C[C@@H]1O was read as Pf Dd2 growth -9.2%.
CCCCCNC(=O)Cc1csc2nc(C)c(-c3cc(C)n(-c4cccc(C)c4)n3)c(=O)n12 was read as Pf Dd2 growth -15.6%.
`COc1ccc(C2C=C(c3ccc(Br)cc3)Nc3nnnn32)c(OC)c1` (stereo not drawn) gave Pf Dd2 growth -29.6%.
Cc1cccc(NC(=O)c2cc3n(n2)CC(c2ccc(Cl)cc2)OC3)c1C (stereo not drawn) was read as Pf Dd2 growth -14.9%.
For COc1cccc(CN2CCc3c(cc(C(=O)N4CCN(CC(C)C)CC4)n3C)C2)c1 the results were Pf Dd2 growth 6.31µM*.
`COc1ccc(NC(=O)c2c(C)oc3ccc(O)c(CN4CCN(Cc5ccccc5)CC4)c23)cc1` gave Pf Dd2 growth 1.26µM*.
For Cc1ccc(C(=O)NCCn2ccn3nc(-c4cc(C)ccc4C)cc3c2=O)cc1 the results were Pf Dd2 growth inactive.
Screening Cc1ccc(-c2ccc3nnc(CNC(=O)C4CC4)n3n2)cc1 returned Pf Dd2 growth -8.9%.

Screens (PubChem BioAssay)
